# ChEMBL document CHEMBL3988442, “University of Dundee, Small-Polar-MMV Screening Library” (2021)
# Hit rate of the full screen: of about 69,000 compounds, about 950 (1.4%) showed an effect of 50% or more. Only a selection was taken, and strong results are over-represented in it overall.
# Tested on: Mycobacterium tuberculosis
# Experiment: Cornell M. t heat shock assay; note: in the data most compounds retested in dose-response had high values
# Type: functional, organism-based
# Set-up: dose or concentration left out as unconfirmed
row,Structure (SMILES),Percent Effect
1,CCCN(C(=O)c1ccncc1)c1nc2c(s1)CCc1c-2cnn1C,61.93%
2,CC(C)NC(=O)c1sc2ccccc2c1[C@H]1CC[C@H](CN)CC1.Cl,6.071%
3,CC(C)NC(=O)[C@H]1C[C@H]2OCC[C@H]2N(Cc2ccc3ccccc3n2)C1.O=C(O)C(F)(F)F.O=C(O)C(F)(F)F,-9.211%
4,CC(=O)N1N=C(c2ccccc2)OC1C(=O)NCCOc1ccccc1 (stereo unspecified),46.95%
5,CCC(=O)Nc1ccc2c(c1)C1(CCOCC1)CN2CCOC.O=C(O)C(F)(F)F,46.17%
6,CCOc1ccc(Cl)cc1C1CCCN1.Cl (stereo unspecified),-11.35%
7,Cc1nc(Nc2nncs2)cc(C2CCCN2)n1.Cl (stereo unspecified),5.522%
8,CC(=O)N1N=C(c2ccccc2)OC1C(=O)NCC(=O)OC(C)(C)C (stereo unspecified),21.44%
9,CCOCCOC(C)C(=O)Nc1nccn1Cc1ccccc1 (stereo unspecified),28.47%
10,CC(N)Cc1ccccc1Sc1ccc(O)cc1.CC(N)Cc1ccccc1Sc1ccc(O)cc1.O=C(O)C(=O)O (stereo unspecified),54.17%
11,Cc1nc(CN2CCCN(C(=O)COCC3CC3)CC2)cs1,36.12%
12,COCCN(C/C=C/c1ccccc1)Cc1ccccn1,61.37%
13,Br.O=C(CN(C1=NCCCC1)c1ccccc1)c1ccccc1,-38.94%
14,O=C(O)Cn1ccc(=O)c2cc(F)ccc21,12.91%
15,Cc1nc(CN2C(=O)CCC23CCN(Cc2ccco2)CC3)cs1,5.099%
16,Cc1ccc(C(=O)N2CCC3(CC2)CN(CCN(C)C)C(=O)O3)c(F)c1,97.5%
17,CCNC(=O)Cc1ccc(NC(=O)NC(CC)c2ccncc2)cc1 (stereo unspecified),-2.186%
18,COc1ccc(CNC(c2cccc(F)c2)c2cnn(C)c2)cc1 (stereo unspecified),-3.342%
19,CN(C)c1ncnc2c1CCN(CC1CCOC1)CC2.O=C(O)C(F)(F)F (stereo unspecified),-1.073%
20,CC(C)(O)CN1CC(C)(C)CN(C(=O)CCc2ccccc2)CC1=O,52.03%
21,O=C(CN1CC(c2nc(C3CC3)no2)C1)NCc1ccc(F)cc1.O=C(O)C(=O)O,-19.44%
22,COc1ccccc1CN(CCCn1ccnc1)CC1CCOC1.O=C(O)CC(O)(CC(=O)O)C(=O)O (stereo unspecified),0.5182%
23,CC(=O)c1c(C)nn(CC(=O)Nc2ccc(F)cc2)c1C,21.2%

row,Structure (SMILES),Percent Effect
1,Cn1cc(CNC2CCCOc3c2ccc2ccccc32)cn1 (stereo unspecified),11.28%
2,N#CCCN(Cc1cccnc1)C(=O)c1ccc(OCC2CC2)cc1,6.663%
3,CNC(=O)C1Cn2ccnc2C2(CCN(Cc3nccs3)CC2)O1.O=C(O)C(F)(F)F.O=C(O)C(F)(F)F (stereo unspecified),-22.49%
4,Nc1cc(CCC2CN(Cc3ccc4cc[nH]c4c3)CCO2)ccn1 (stereo unspecified),-29.21%
5,Cc1cnn(CC2CN(Cc3nc(N)c4ccccc4n3)CCO2)c1 (stereo unspecified),8.088%
6,COc1cccc(COCC(O)CN(C)c2ccc(C)cc2C)c1 (stereo unspecified),-34.76%
7,Cn1cc(CN2C[C@H](Oc3ncccc3F)[C@H]3OCCC[C@H]32)cn1.O=C(O)C(F)(F)F.O=C(O)C(F)(F)F.O=C(O)C(F)(F)F,-12.51%
8,NC(=O)Cc1ccc(OCc2noc(C(=O)N3CCCC3)n2)cc1,-10.23%
9,O=C([C@H]1CCCO1)N1CCc2ncnc(NC3CC3)c2CC1,65.17%
10,CSCCC(O)C(=O)N1CCN(Cc2cccc(Cl)c2)CC1 (stereo unspecified),31.13%
11,Cc1cnn(CC(C)NCc2csc(-c3ccsc3)n2)c1 (stereo unspecified),27.16%
12,CN(C)C(=O)c1nc2c(s1)CCCN2Cc1ccccc1,1.043%
13,COc1ccccc1OCCNCc1c(C)nn(C)c1N(C)C.Cl,31.69%
14,COCCN1CCC2(CC1)CC(OCC1CC1)c1ccc(C)cc12 (stereo unspecified),53.27%
15,Cc1ncc2c(n1)CCCC2NC(=O)c1ccncc1 (stereo unspecified),-6.944%
16,O=C(Cc1ccsc1)N1CCC(n2nc(-c3ccco3)ccc2=O)CC1,50.48%
17,Cc1ncc(CNCC(C)O)c2cc(C(=O)c3ccc(Br)cc3)oc12.Cl (stereo unspecified),10.59%
18,Cc1ccc(CN2CCC3(CCN(c4cnn(C)c4)C3=O)C2)s1.O=C(O)C(F)(F)F (stereo unspecified),-24.12%
19,O=C1C[C@H]2CC[C@@H](CN1)N2C(=O)CCc1ccccc1,16.33%
20,COc1ccc(CN2CCCC(N3CCCC3)C2)cc1Cn1cncn1 (stereo unspecified),-42.58%
21,CCCOC1CCCN(c2nc(COC)nc3c2cnn3C)C1 (stereo unspecified),67.42%
22,CCc1ocnc1C(=O)N1CCOC(CCCC(C)C)C1 (stereo unspecified),2.233%
23,Cn1cc(C(=O)NCc2cn3c(n2)CN(C2CCOCC2)CC3)cn1.O=C(O)C(F)(F)F,-17.41%

row,Structure (SMILES),Percent Effect
1,Cc1cc(C[C@@H]2COC[C@H]2NCc2ccc(Cl)c(Cl)c2)on1.O=C(O)CC(O)(CC(=O)O)C(=O)O,-20.39%
2,CN(C)C(=O)Cc1ccccc1NCc1cccc(F)c1F,-10.01%
3,CO[C@@H]1CCN(Cc2cccs2)[C@@H]2CN(Cc3ccncc3)C[C@@H]21.O=C(O)C(F)(F)F.O=C(O)C(F)(F)F.O=C(O)C(F)(F)F,42.16%
4,Cc1cccc(CN2CCCC2c2cccc(CCC(=O)O)n2)c1 (stereo unspecified),-20.44%
5,CC(C)CCn1c(=O)nc2n1C(=O)N(c1ccc(F)cc1)C2,4.203%
6,COc1cc(C(=O)NS(=O)(=O)c2cncc(Br)c2)cc(Cl)c1OC,-14.73%
7,Fc1cccc(Nc2nc(N3CCCC3)nc3c2CNCC3)c1,102.4%
8,COc1ccc(CN2CCC(c3cc(O)nc(C)n3)C2)c(OC)c1.O=C(O)CC(O)(CC(=O)O)C(=O)O (stereo unspecified),-19.34%
9,O=C(O)C(F)(F)F.O=C(c1cocn1)N1C[C@H]2CCC[C@@]2(COc2ccccn2)C1,21.2%
10,Cc1ccc(C)c(CSc2nnc(C(N)Cc3ccccc3)o2)c1.Cl (stereo unspecified),-13.89%
11,CC(C)c1nc(N2CCC(N3CCCC(O)C3)CC2)c2cnn(C)c2n1 (stereo unspecified),-1.228%
12,COc1ccccc1CC(=O)N1CCCC(n2nc(C)nc2C)C1 (stereo unspecified),-10.87%
13,CC(=O)Nc1ccc(CN2C[C@H]3CC[C@@H]2CN(c2ncccn2)C3)cc1,8.779%
14,Cc1nc(NC2CC2)c2c(n1)c(C)nn2C,-10.52%
15,CC1c2ncc(CN3CCN(C)CC3)n2CCN1Cc1ccsc1.O=C(O)C(F)(F)F.O=C(O)C(F)(F)F.O=C(O)C(F)(F)F (stereo unspecified),-30.83%
16,CCOCC(=O)Nc1cccnc1-n1ccnc1C,3.015%
17,Cc1ccccc1C(=O)N1CC[C@@H](N(C)C)[C@@H]1Cc1cnn(C)c1.O=C(O)C(F)(F)F,-16.62%
18,CC(C)n1c(C2CCCN(CC(=O)NC3CC3)C2)nc2ccccc21 (stereo unspecified),-32.24%
19,CC(=O)N1CCN(Cc2ccncc2)CC2(CC(=O)N(C)C2)C1.O=C(O)C(F)(F)F.O=C(O)C(F)(F)F (stereo unspecified),-4.515%
20,CCN(Cc1c(F)cccc1Cl)c1cc(C2CCNCC2)nc(C)n1,69.57%
21,Cc1cc(C)n(CC(=O)NC(Cc2ccsc2)c2ccccn2)c(=O)n1.Cl (stereo unspecified),93.95%
22,O=C(c1ccon1)N1CCc2ncnc(NCc3cccnc3)c2CC1,1.572%
23,CC(C)N(C)CC(=O)NC1CCc2nccn2C1 (stereo unspecified),-3.465%

row,Structure (SMILES),Percent Effect
1,O=C(c1cccc2cccnc12)N1CC[C@@]2(CCCO2)[C@@H](O)C1,50.53%
2,CSc1ccc(CNC2CCN(CCc3ccncc3)CC2)cc1,5.943%
3,CCc1c(C)nc2cc(C3CCN(Cc4ccncc4C)C3)nn2c1O (stereo unspecified),-4.904%
4,Cl.O=C(NCc1cccc(Cl)c1)C1=NOC2(CCNC2)C1 (stereo unspecified),-31.4%
5,COc1cc(CNCc2ccnc(N3CCCC3)c2)cc(OC)c1.Cl,5.029%
6,COc1cc(N2CC[C@@H](O)[C@@H]2Cc2cccnc2)ncn1.O=C(O)C(F)(F)F,0.6687%
7,O=C(CN1CCOC(CNc2cccnn2)C1)NCc1cccs1 (stereo unspecified),104.8%
8,Cc1nc(NC(C)C)nc2c1CN(Cc1cccs1)CC2,99.87%
9,CN(C)c1nc2c(c(N3CCc4c(c(CO)nn4C)C3)n1)CCNC2,-14.09%
10,NCC1CN(c2nc(-c3ccccc3)nc3c2CCNCC3)CCO1 (stereo unspecified),43.48%
11,CCc1nnc2n1CC(CNCc1ccncc1)CC2 (stereo unspecified),102.6%
12,Cn1cc(CN(Cc2ccccn2)Cc2ccccc2Cl)cn1,20.97%
13,Cc1cnn(CC2CCCN2CC(=O)Nc2nccs2)c1 (stereo unspecified),102.3%
14,O=C(C[S+]([O-])Cc1cccc(Cl)c1)NC1CCCC1 (stereo unspecified),-6.776%
15,Cc1ccc(C)c(-n2ncc(C(=O)N(C)CCc3ccccn3)c2N)c1,29.21%
16,C[C@]1(O)CN(Cc2ncccc2F)CC[C@@H]1Oc1cccc(F)c1,32.25%
17,CCC/N=c1/c(NC(=O)NCCOC)c(O)oc2ccccc12,-14.33%
18,CCOCC1CC2(CCN(C(=O)c3ncccn3)CC2)CO1 (stereo unspecified),-17.44%
19,Cc1ccc(CCN2CCC(N(C)Cc3noc(C4CC4)n3)C2)cc1 (stereo unspecified),83.22%
20,Cc1cnn(CCNCc2csc(-c3ncccn3)n2)c1,-10.75%
21,CC(C)CS(=O)(=O)N1C[C@H]2C[C@H](C(=O)N(C)C)[C@@H](C1)O2,1.328%
22,CCOc1ccc(Br)cc1-c1cc(N)[nH]n1.Cl,3.82%
